Experimental findings from ChEMBL document CHEMBL3988442, “University of Dundee, Small-Polar-MMV Screening Library” (2021) are described below.

What all share (parameters): scale not given: direction of the effect not stated beside the values
The target of assay [1] is Protein translocase subunit SecA (Escherichia coli (strain K12)) (UniProt P10408). Kind of assay: Assay to Identify E. coli SecA ATPase Inhibitors. Format: functional. Particulars: 30 µM.
Assay [2] addresses T1, Ubiquitin-activating enzyme e1, putative (Leishmania donovani (strain BPK282A1)) (UniProt E9BSI1).
T1 sequence (whole entry): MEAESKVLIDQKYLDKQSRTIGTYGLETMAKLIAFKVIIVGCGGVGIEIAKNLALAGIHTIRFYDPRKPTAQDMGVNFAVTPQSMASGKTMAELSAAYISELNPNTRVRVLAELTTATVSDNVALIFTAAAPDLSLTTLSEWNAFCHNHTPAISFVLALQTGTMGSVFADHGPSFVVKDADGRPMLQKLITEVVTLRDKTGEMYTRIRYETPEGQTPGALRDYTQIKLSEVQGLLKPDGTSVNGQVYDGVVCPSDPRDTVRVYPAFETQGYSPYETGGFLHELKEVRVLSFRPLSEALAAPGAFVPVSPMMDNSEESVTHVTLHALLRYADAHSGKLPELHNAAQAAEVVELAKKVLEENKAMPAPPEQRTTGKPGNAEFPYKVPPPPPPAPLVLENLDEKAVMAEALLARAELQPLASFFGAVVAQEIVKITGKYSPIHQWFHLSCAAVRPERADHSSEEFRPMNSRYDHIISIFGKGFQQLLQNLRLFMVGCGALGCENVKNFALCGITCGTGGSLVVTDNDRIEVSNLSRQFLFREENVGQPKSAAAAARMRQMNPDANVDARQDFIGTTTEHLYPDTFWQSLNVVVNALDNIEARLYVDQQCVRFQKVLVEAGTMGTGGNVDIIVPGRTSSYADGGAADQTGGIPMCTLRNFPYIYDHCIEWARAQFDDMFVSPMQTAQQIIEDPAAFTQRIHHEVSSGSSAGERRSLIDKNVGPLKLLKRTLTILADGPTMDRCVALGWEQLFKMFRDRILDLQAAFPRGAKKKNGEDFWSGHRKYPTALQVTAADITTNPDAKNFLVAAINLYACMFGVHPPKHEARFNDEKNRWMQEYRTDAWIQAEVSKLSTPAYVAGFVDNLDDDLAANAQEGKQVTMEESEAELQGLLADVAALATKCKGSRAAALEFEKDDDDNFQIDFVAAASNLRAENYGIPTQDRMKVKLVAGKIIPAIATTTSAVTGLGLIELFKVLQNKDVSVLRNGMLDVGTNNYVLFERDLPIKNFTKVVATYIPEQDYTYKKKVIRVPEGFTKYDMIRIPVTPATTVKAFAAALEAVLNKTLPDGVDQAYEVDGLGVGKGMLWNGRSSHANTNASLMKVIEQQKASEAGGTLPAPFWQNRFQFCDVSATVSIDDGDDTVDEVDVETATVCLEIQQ
Kind of assay: Leishmania donovani Ubiquitin Activating Enzyme (LdE1). The assay is classed as functional. The conditions noted are these: 30 µM.

Assay [3] addresses AMP-activated protein kinase, AMPK (Homo sapiens) (UniProt P54646+O43741+P54619+Q9UGJ0+Q9Y478+Q13131+Q9UGI9). Kind of assay: AMP-dependent Kinase enzyme assay. An in vitro enzyme assay that detects ADP turnover that is directly proportional to AMPK activity. This uses naive AMPK that is activated during the assay with MK-8722. Particulars: 30 µM. Format: functional.
Assay [4] addresses Sialic acid-binding Ig-like lectin 9 (Homo sapiens) (UniProt Q9Y336). Description: Hs-Siglec9 ALPHAscreen SOP 20170721. Particulars: 10 µM.
In the next assay the test system is Trypanosoma cruzi. Kind of assay: Trypanosoma cruzi phosphomannomutase and mannose-1-phosphate guanylyltransferase assay. The assay is classed as functional. Particulars: 10 µM.
For assay [5], the target named is T2, Arginase-2, mitochondrial (Homo sapiens) (UniProt P78540).
T2 sequence (whole entry): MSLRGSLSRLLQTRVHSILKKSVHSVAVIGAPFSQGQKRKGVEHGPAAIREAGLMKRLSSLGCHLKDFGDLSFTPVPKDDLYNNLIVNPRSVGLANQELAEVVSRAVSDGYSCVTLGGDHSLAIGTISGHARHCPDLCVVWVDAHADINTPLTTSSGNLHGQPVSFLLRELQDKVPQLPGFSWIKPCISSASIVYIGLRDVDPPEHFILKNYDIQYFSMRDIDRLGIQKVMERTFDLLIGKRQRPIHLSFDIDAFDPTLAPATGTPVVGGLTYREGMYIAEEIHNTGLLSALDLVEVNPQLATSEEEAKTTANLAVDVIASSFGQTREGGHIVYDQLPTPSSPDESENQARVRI
Description: in vitro enzyme assay to detect the production of urea directly proportional to the activity of Arginase II. Also: in the data most compounds retested in dose-response had high values. Particulars: 33.3 µM. The assay is classed as functional.

Assay [6] has as its target T3, Proteasome subunit beta (Trypanosoma cruzi) (UniProt O96673).
T3 sequence (whole entry): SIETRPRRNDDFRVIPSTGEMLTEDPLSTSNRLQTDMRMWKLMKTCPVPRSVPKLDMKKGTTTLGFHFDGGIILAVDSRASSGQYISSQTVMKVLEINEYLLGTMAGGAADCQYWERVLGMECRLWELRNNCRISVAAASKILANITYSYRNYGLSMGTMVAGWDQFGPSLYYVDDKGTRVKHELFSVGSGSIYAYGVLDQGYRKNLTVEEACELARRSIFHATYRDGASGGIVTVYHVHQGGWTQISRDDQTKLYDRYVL
Kind of assay: Trypanosoma cruzi proteasome chymotrypsin-like activity (TcProtChymo) assay. Also: in the data most compounds retested in dose-response had high values. The assay is classed as functional. The conditions noted are these: 9.37 µM.

The species entered for another assay is Homo sapiens. Kind of assay: To identify inhibition of the IFN signalling (Jak-Stat) pathway via expression of an eGFP reporter gene under the control of an IFN-stimulated response element (ISRE) containing MxA promoter. The assay is classed as functional. The conditions noted are these: 30 µM.
For assay [7], the target named is T4, Tyrosyl-tRNA synthetase, putative (Trypanosoma cruzi (strain CL Brener)) (UniProt Q4DSP6).
T4 sequence (whole entry): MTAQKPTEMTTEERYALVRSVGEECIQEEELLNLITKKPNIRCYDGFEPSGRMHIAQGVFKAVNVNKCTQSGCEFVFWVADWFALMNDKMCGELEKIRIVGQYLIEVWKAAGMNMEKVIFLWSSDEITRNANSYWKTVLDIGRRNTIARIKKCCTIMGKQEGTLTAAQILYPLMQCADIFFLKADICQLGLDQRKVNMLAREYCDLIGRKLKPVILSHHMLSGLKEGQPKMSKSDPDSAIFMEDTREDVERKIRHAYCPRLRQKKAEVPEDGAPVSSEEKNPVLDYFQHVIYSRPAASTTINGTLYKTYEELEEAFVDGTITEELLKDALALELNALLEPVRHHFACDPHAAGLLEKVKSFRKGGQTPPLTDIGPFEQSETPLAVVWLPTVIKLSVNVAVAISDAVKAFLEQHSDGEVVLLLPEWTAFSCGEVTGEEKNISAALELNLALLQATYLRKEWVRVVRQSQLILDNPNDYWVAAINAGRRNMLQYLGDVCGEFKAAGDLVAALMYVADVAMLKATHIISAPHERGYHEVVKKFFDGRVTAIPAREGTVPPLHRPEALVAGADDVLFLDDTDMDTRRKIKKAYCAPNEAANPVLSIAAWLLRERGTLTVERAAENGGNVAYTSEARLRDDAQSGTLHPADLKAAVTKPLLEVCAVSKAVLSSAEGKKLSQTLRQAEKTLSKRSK
Kind of assay: Trypanosoma cruzi tyrosyl tRNA synthetase (TcYRS) _High Tyrosine SOP. Also: in the data most compounds retested in dose-response had high values. The assay is classed as functional. Particulars: 30 µM.

The target in assay [8] is T4, Tyrosyl-tRNA synthetase, putative (Trypanosoma cruzi (strain CL Brener)). Description: Trypanosoma cruzi tyrosyl tRNA synthetase (TcYRS) SOP. The assay is classed as functional. Particulars: 30 µM.
Assay [9] addresses Chromo domain-containing protein 1 (Saccharomyces cerevisiae (strain ATCC 204508 / S288c) (Baker's yeast)) (UniProt P32657). Kind of assay: ScCHD-1 Enzyme Inhibition Assay. Also: in the data most compounds retested in dose-response had high values. The assay is classed as functional. The conditions noted are these: 30 µM.

For some of these results: Results with a measured potency or affinity are listed apart.

Sequence of Sialic acid-binding Ig-like lectin 9 (Homo sapiens) (Q9Y336 whole entry): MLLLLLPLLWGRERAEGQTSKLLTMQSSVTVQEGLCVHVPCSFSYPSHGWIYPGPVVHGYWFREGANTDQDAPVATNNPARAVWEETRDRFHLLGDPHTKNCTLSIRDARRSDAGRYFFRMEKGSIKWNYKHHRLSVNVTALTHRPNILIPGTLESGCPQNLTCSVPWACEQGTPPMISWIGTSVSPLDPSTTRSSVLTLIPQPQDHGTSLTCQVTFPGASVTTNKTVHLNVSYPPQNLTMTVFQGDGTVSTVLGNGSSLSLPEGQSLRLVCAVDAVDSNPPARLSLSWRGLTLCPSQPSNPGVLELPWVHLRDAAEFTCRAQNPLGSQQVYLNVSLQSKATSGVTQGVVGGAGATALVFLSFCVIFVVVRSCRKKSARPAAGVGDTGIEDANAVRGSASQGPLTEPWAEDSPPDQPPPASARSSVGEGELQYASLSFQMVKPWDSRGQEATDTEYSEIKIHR
Sequence of Protein translocase subunit SecA (Escherichia coli (strain K12)) (P10408 whole entry): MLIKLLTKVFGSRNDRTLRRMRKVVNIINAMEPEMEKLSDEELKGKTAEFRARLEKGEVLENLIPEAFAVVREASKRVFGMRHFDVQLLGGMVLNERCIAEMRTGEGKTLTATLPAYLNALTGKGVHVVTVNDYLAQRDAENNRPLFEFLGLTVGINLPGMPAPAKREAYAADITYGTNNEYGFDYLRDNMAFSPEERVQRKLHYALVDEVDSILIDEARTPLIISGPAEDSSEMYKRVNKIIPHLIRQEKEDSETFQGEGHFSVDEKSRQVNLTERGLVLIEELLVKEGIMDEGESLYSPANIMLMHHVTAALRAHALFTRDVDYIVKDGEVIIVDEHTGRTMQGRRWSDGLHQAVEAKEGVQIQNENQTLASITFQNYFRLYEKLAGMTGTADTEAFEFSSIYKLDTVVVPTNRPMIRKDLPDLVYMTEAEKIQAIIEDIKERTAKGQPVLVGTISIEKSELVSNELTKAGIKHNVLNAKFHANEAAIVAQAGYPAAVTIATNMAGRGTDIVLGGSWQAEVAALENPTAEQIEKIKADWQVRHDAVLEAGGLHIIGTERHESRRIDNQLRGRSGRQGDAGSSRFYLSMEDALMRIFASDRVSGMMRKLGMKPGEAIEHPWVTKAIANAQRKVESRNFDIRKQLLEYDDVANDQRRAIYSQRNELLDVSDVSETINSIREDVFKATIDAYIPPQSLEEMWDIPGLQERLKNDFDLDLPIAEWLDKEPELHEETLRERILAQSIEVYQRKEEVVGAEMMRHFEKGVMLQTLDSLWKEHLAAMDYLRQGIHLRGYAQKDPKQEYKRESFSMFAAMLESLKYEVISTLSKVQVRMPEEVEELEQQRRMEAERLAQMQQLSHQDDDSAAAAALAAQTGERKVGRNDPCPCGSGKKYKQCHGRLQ
Sequence of Chromo domain-containing protein 1 (Saccharomyces cerevisiae (strain ATCC 204508 / S288c) (Baker's yeast)) (P32657 whole entry, the tested form may be a part): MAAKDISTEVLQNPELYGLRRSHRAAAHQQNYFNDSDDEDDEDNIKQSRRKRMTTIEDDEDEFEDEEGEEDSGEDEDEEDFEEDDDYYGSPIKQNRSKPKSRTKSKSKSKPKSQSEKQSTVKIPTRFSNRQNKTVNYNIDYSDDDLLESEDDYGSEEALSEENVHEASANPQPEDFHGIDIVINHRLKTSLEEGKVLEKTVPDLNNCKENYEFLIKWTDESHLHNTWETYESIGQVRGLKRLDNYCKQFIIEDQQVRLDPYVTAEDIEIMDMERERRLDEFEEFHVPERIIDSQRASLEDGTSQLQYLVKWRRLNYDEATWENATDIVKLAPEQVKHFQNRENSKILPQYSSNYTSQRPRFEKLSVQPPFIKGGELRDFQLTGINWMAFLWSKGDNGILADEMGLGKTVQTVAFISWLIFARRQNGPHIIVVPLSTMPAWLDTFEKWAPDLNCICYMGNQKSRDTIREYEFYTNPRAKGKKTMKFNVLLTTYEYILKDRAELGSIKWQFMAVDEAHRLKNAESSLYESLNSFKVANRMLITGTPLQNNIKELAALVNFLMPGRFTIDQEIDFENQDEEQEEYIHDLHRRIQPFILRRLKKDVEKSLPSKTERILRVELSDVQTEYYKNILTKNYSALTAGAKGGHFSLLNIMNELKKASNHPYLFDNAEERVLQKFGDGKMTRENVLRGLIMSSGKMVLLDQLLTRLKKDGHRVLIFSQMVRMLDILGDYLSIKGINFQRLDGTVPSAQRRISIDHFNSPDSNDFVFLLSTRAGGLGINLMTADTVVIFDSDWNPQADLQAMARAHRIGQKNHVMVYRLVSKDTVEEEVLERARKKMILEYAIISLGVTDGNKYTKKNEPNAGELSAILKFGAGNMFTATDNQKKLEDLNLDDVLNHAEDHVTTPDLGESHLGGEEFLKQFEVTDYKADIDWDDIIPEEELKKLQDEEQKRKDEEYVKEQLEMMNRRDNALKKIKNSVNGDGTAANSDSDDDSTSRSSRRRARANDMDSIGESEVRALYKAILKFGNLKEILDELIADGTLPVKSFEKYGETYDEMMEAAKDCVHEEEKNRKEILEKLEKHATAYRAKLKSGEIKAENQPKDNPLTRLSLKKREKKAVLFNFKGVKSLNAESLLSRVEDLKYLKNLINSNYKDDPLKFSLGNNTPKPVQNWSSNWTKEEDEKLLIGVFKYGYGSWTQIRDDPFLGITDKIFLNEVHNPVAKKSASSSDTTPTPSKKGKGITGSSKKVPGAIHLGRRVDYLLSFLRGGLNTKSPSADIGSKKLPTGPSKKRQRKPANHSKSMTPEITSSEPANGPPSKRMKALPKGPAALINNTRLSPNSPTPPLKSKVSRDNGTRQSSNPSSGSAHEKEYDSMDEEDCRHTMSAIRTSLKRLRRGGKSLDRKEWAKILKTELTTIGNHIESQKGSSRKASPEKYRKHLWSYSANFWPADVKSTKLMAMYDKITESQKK

Regarding `Cc1cnn(C2CCCN(C(=O)C3=NN(C)C(=O)CC3)C2)c1` (stereo unspecified), the Percent Effect is -6.81% in assay [1]; 21.6% in [2]; -15.8% in assay [3]; 11.8% in [4]; 8.4% in the assay with Trypanosoma cruzi; 3.21% in assay [5]. The Percent Effect in assay [6] was 15.7%; in the assay filed under Homo sapiens, 2.98%; in assay [7], 8.37%; in assay [8], 13.6%; in [9] it was -12.6%.

In the case of `COc1ccc(NC(C)C(=O)N2CCN(Cc3ccccc3)CC2)cn1` (stereo unspecified), the Percent Effect was -0.598% in assay [1]; -2.74% in assay [2]; -258% in assay [3]; -6.68% in [4]; -0.783% in the assay on Trypanosoma cruzi; 3.18% in [5]. For the same molecule, the Percent Effect in assay [6] is -6.21%; in the assay filed under Homo sapiens it was 4.99%; in assay [7], 1.07%; in [8], 0%; in [9] it was -0.618%.

As to `CN(C)CC1CSCCCN1C(=O)c1ccc(C(C)(C)C)cc1` (stereo unspecified), the Percent Effect in assay [1] was 2.6%; in assay [2], 2.6%; in assay [3] it was 2.24%; in [4], 1.48%; with Trypanosoma cruzi it was -5.23%; in assay [5], 7.1%. Besides, the Percent Effect in assay [6] was 1.39%; in the assay filed under Homo sapiens, 1.95%; in assay [7], 6.35%; in assay [8] it was 16.7%; in [9], -4.54%.

On to `Cc1nn(C)c(N2CCOCC2)c1CNC(c1cccs1)C(C)C` (stereo unspecified), for which the Percent Effect in [1] is -2.38%; in assay [2], 21.1%; in [3], -9.37%; in [4], -0.827%; with Trypanosoma cruzi, 1.59%; in assay [5] it was 1.8%. Besides, the Percent Effect is 12.6% in assay [6]; -16.1% in the assay filed under Homo sapiens; 10.3% in [7]; 28.4% in assay [8]; -6.09% in [9].

In the case of `CC1CCCCN1c1nc2c(c(=O)[nH]1)CCN(Cc1cccnc1)C2` (stereo unspecified), the Percent Effect was -3.13% in assay [1]; 12.2% in [2]; 6.19% in [3]; 3.8% in assay [4]; 0.79% in the assay with Trypanosoma cruzi; 2.09% in [5]. In addition, the Percent Effect in [6] is 9.36%; in the assay listed under Homo sapiens, 2.99%; in assay [7], 3.23%; in assay [8], 14.3%; in assay [9] it was -18.2%.

With `CNC(=O)[C@H]1C[C@H]2OCC[C@H]2N(Cc2cccc3ccccc23)C1`, the Percent Effect in assay [1] was -2.27%; in assay [2] it was 10.4%; in [3], 2.57%; in assay [4] it was 2.56%; in the assay with Trypanosoma cruzi it was -0.296%; in [5], -3.23%. In addition, the Percent Effect in assay [6] is 8.01%; in the assay filed under Homo sapiens, -0.999%; in [7] it was 3.17%; in [8] it was 8.97%; in assay [9] it was -9.11%.

`O=C(c1ccccn1)N1C[C@@H]2CC[C@H](C1)N(C(=O)CCc1ccsc1)C2`: the Percent Effect in assay [1] was -0.66%; in [2], 7.79%; in assay [3] it was 1.47%; in assay [4] it was 8.15%; with Trypanosoma cruzi it was -4.82%; in assay [5] it was -5.52%. In addition, the Percent Effect in [6] was 13.3%; in the assay listed under Homo sapiens, 5.27%; in assay [7] it was 7.53%; in [8], 13.6%; in assay [9] it was -2.49%.

On to `O=C([C@H]1COC[C@H]2CN(Cc3ccco3)C[C@H]21)N1CCCO1`, for which the Percent Effect in assay [1] was -7.92%; in [2] it was 18.7%; in assay [3], -1.75%; in assay [4], 0.139%; with Trypanosoma cruzi, 4.63%; in [5] it was -47.9%. Moreover, the Percent Effect was 4.62% in [6]; -0.652% in the assay listed under Homo sapiens; 6.25% in [7]; 15% in assay [8]; -6.91% in assay [9].

With `CC(C1CC1)N(C(=O)NCCCn1nc2ccccn2c1=O)C1CC1` (stereo unspecified), the Percent Effect in assay [1] was -5.32%; in assay [2], 16.4%; in [3] it was -9.44%; in assay [4] it was 24%; in the assay with Trypanosoma cruzi, 3.13%; in assay [5] it was 20.9%. For the same molecule, the Percent Effect in assay [6] is 15.3%; in the assay filed under Homo sapiens, 1.6%; in [7], 4.3%; in assay [8] it was 15%; in assay [9] it was -6.77%.

Turning to `CC(C)(C)c1n[nH]c(C2CN(C(=O)c3cc(C4CC4)on3)CCO2)n1` (stereo unspecified), the Percent Effect in assay [1] is -2.82%; in assay [2] it was 7.89%; in [3], 1.22%; in [4], -5.79%; with Trypanosoma cruzi, 5.55%; in [5], -8.28%. Also, the Percent Effect is -4.7% in assay [6]; 0.97% in the assay listed under Homo sapiens; 1.06% in assay [7]; 5.2% in assay [8]; -10.8% in [9].

In the case of `O=C(NCc1ccccn1)c1nnn(-c2ccc(Br)cc2)n1`, the Percent Effect in [1] is -3.5%; in assay [2] it was 18.2%; in assay [3] it was -2.49%; in assay [4], -2.46%; in the assay with Trypanosoma cruzi, 1.68%; in [5], -5.81%. Further, the Percent Effect in [6] is 13.2%; in the assay listed under Homo sapiens, 16.1%; in [7], 5.29%; in [8], 11.5%; in assay [9], -12.6%.
